Several values for one entry are separate records, joined by “and”; a condition that tells them apart may be missing. Identical values can stand only once. Results filed as inconclusive are left out. A number with no mark means an inactive call. Activity calls are given as the source filed them. Calls follow the shape of the dose curve; as a rule, active = well fitted cell-killing curve with a large enough effect in the repeat runs; inconclusive = weak or mixed curves, or effect the other way; inactive = no such curve, though single readings can be large or run the other way.
% is scaled to controls: 0 for no effect and ±100 for the full control effect; potency is read from the fitted curve at half-maximal effect.

A short description of the test: qHTS assay for small molecule activators of the heat shock response signaling pathway - cell viability counter screen (AID 743209). Also: nearly all actives have a fitted effect of over 50% in size. The note with it: HSE-bla HeLa viability, CellTiter-Glo luminescence, 5 h; series mostly up to 62.6 µM; activity change, negative = cytotoxicity: at the top concentration. The source says:
U.S. Tox21 Program National Center for Advancing Translational Sciences [NCATS] NIH Chemical Genomics Center [NCGC] U.S. Environmental Protection Agency [EPA] National Institutes of Environmental Health Sciences [NIEHS] National Toxicology Program [NTP] U.S. Food and Drug Administration [FDA] Tox21 Assay Overview: Various chemicals, environmental and physiological stress conditions may lead to the activation of heat shock response/ unfolded protein response (HSR/UPR). There are three heat shock transcription factors (HSFs) (HSF-1, -2, and -4) mediating transcriptional regulation of the human HSR. To identify the compounds that activate HSR signaling, HSE-bla HeLa cell line (Invitrogen, Carlsbad, CA, USA) containing a beta-lactamase reporter gene under the control of the heat shock response elements was used to screen Tox21 10K compound library. The cytotoxicity of the Tox21 compound library against the HSE-bla HeLa cell line was tested in parallel by measuring the cell viability using CellTiter-Glo assay (Promega, Madison, WI) in the same wells.
Tox21 Assay Protocol Summary: The CellSensor HSE-bla HeLa cells (Invitrogen, Carlsbad, CA, USA) were dispensed at 1500 cells/6uL/well into 1536-well black wall/clear bottom plates using a Multidrop combi (Thermo Fisher Scientific, Waltham, MA) dispenser. After the assay plates were incubated at 37 C and 5% CO2 overnight, 23 nL of compounds dissolved in DMSO, positive controls or DMSO only was transferred to the assay plate by a Pintool station (Kalypsys, San Diego, CA). The plates were incubated at 37 C for 5 h. After 1 uL of LiveBLAzerTM B/G FRET substrate was added using a Flying Reagent Dispenser (FRD, Beckman Coulter, Indianapolis, IN, USA), the plates were incubated at room temperature for 2.5 h, and fluorescence intensity was measured by an Envision plate reader (PerkinElmer, Shelton, CT). For cell viability readout that measures cytotoxicity, 3 ul/well of CellTiter-Glo reagent was added into the assay plates using a FRD. After 30 min incubation at room temperature, the luminescence intensity in the plates was measured using a ViewLux (PerkinElmer) plate reader.
Background: In qHTS, concentration-response curves come from the screen itself.
For the molecule `O=C1CCc2cc(OCCCCc3nnnn3C3CCCCC3)ccc2N1`, the “activity change, negative = cytotoxicity” value is -4.05%.

On to `O=c1oc2cc(O)ccc2c2oc3cc(O)ccc3c12`, for which the “activity change, negative = cytotoxicity” value was -2.61%.

For `c1cnccn1`, the “activity change, negative = cytotoxicity” value was 1.54% [at 81.1 µM].

`O=C(O)c1cc(=O)c2ccccc2o1`: the “activity change, negative = cytotoxicity” value was -11.1%.

Consider `CCCCOC(=O)CC`, for which the “activity change, negative = cytotoxicity” value is 10.8%.

Turning to `O=C1CCCCCCCCCCCCCCCO1`, the “activity change, negative = cytotoxicity” value was 10.3%.

For `Cc1c(C)c([N+](=O)[O-])c(C(C)(C)C)c([N+](=O)[O-])c1C`, the “activity change, negative = cytotoxicity” value was -21.8%.

As for `CC[N+](CC)(CC)CCOC(=O)C(C1CCCC1)C1CCCC1`, the “activity change, negative = cytotoxicity” value is -18.2%.

Regarding `O=C(O)c1cc(N=Nc2ccc([N+](=O)[O-])cc2)ccc1O`, the “activity change, negative = cytotoxicity” value is -2.35%.

As for `C=CC(C)(CCC=C(C)C)OC=O` (stereo not given), the “activity change, negative = cytotoxicity” value is -3.32%.

Take `C=Cc1ccccc1C=C`: the “activity change, negative = cytotoxicity” value was 12.5% [at 232 µM].

Turning to `CN(C)[C@@H](CCOc1cccc2ccccc12)c1ccccc1`, the “activity change, negative = cytotoxicity” value is -3.47%.

On to `CC(CCc1ccccc1)NCC(O)c1ccc(O)c(C(N)=O)c1` (stereo not given), for which the “activity change, negative = cytotoxicity” value was 2.4%.

As for `Clc1ccnc(Cl)n1`, the “activity change, negative = cytotoxicity” value is 5.56% [at 81.1 µM].

Regarding `O=[N+]([O-])c1ccc(O)cc1C(F)(F)F`, the “activity change, negative = cytotoxicity” value is -10.9%.

For the molecule `CCO[C@@H]1O[C@H](C(COCc2ccccc2)OCc2ccccc2)[C@H](OCc2ccccc2)[C@H]1O` (stereo not given in full), the “activity change, negative = cytotoxicity” value was 2.02%.

As for `Cc1c(N)cccc1C(F)(F)F`, the “activity change, negative = cytotoxicity” value was -1.45%.

As for `[Cu+]`, the “activity change, negative = cytotoxicity” value is -3.33%.

On to `Nc1nc(N)nc(-c2cc(Cl)ccc2Cl)n1`, for which the “activity change, negative = cytotoxicity” value is -11.5%.

Turning to `COc1cc(C)ccc1O`, the “activity change, negative = cytotoxicity” value is -5.21%.

For the molecule `Cc1c(C)c2c(c(C)c1O)CC[C@@](C)(CCC[C@H](C)CCC[C@H](C)CCCC(C)C)O2`, the “activity change, negative = cytotoxicity” value was -11.2% [at 81.1 µM].

As for `CN(C)c1ccc(C(=C2C=CC(=[N+](C)C)C=C2)c2ccc(N(C)C)cc2)cc1`, the Potency was 1.73 µM (active) and 4.36 µM (active) and 6.68 µM (active).

Regarding `COc1c(C)c2c(c(O)c1C/C=C(\C)CCC(=O)OCCN1CCOCC1)C(=O)OC2`, the “activity change, negative = cytotoxicity” value was -14.5%.

With `O=C1c2ccccc2C(=O)N1SC1CCCCC1`, the Potency is 54.9 µM (active).

`CC(C)=CCNc1ncnc2c1ncn2[C@@H]1O[C@H](CO)[C@@H](O)[C@H]1O`: the Potency was 13.3 µM (active).

In the case of `CCCCCCCCCCCCCC[N+](C)(C)C`, the Potency was 21.1 µM (active) and 15.5 µM (active) and 23.7 µM (active).

Take `CN1CCN(Cc2cc(-c3ccc4[nH]c(=O)oc4c3)co2)[C@@H](c2ccc(F)cc2)C1`: the “activity change, negative = cytotoxicity” value was -1.26%.

For the molecule `O=c1c(O)c(-c2ccc(O)cc2O)oc2cc(O)cc(O)c12`, the “activity change, negative = cytotoxicity” value is 3.93%.

Turning to `CC(C)OC(=O)C(O)(CC(=O)O)CC(=O)O`, the “activity change, negative = cytotoxicity” value is 14.6%.

For the molecule `Cc1cc(-c2ccc(N=Nc3cc(S(=O)(=O)O)c4ccccc4c3N)c(C)c2)ccc1N=Nc1cc(S(=O)(=O)O)c2ccccc2c1N`, the “activity change, negative = cytotoxicity” value is 0.616% [at 81.1 µM].

Take `OCCN1CCN(CCCN2c3ccccc3Sc3ccc(C(F)(F)F)cc32)CC1`: the “activity change, negative = cytotoxicity” value was -5.58%.

Turning to `CCC(=O)OC(=O)CC`, the “activity change, negative = cytotoxicity” value is -3.15%.

For `CC[C@H](C)COC(=O)/C=C/c1ccc(N=Cc2ccc(OC)cc2)cc1`, the “activity change, negative = cytotoxicity” value is -14.3%.

For the molecule `O=C1OC2(c3ccc(O)cc3Oc3cc(O)ccc32)c2ccc(N=C=S)cc21`, the “activity change, negative = cytotoxicity” value is 0.236% [at 81.1 µM].

Consider `[Cl][Pt-2]([Cl])([Cl])[Cl]`, for which the “activity change, negative = cytotoxicity” value is -11.2% [at 81.1 µM].

As to `Cc1ccc(C(C)C)cc2c(C)ccc1-2`, the “activity change, negative = cytotoxicity” value is 0.882%.

For the molecule `O=C(O)c1cc(-c2ccc(F)cc2F)ccc1O`, the “activity change, negative = cytotoxicity” value was -12.1%.

Take `NC(=O)c1cccc([N+](=O)[O-])c1`: the “activity change, negative = cytotoxicity” value is -2.58%.

As to `Oc1c(I)cc(Cl)c2cccnc12`, the Potency entry is “inactive”.

Consider `CCc1ccc(Br)cc1`, for which the “activity change, negative = cytotoxicity” value is -10.2% [at 81.1 µM].

The values above are taken from PubChem BioAssay (Tox21).
